High-throughput results as filed in PubChem BioAssay.
D2 PAM-1 – positively modulates the human D2 dopamine receptor allosterically; HEK293 T-REx D2, calcium flux, EC20 dopamine potentiation; potentiation, % at 10 µM; actives 0.34% (n = 340,000);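 active means potentiation over 3 SD above the plate norm, cut at about 30% in these data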
Target sequence (P14416 whole entry, looked up): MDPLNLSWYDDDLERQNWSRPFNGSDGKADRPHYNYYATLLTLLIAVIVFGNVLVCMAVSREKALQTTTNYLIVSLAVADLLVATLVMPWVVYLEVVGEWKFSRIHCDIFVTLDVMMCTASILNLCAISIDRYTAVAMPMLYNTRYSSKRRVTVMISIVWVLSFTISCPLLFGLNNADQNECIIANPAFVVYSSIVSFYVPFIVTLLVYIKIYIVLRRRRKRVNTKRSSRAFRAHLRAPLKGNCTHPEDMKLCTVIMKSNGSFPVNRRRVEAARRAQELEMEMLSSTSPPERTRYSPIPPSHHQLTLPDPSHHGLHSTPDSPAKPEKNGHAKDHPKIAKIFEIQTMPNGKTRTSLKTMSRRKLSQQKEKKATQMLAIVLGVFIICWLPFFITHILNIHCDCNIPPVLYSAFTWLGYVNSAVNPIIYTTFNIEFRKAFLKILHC
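Tetracycline-induced HEK293 T-REx cells force-coupled to calcium signalling expressed D2; compounds were pin-added after a 10 s baseline, read kinetically 180 s, then an EC20 dopamine challenge followed with a further 180 s calcium read.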
D2 ag-1 – activates the human D2 dopamine receptor; actives 0.084% (n = 360,000); DiscoveRx PathHunter D2 beta-arrestin, luminescence, 90 min; 100% = 57 uM dopamine signal; activation, % (no concentration beside the values); in the data active means activation above about 40%; inconclusive means between about 15% and that limit
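Agonist mode: compounds alone added to overnight-plated D2 PathHunter cells for 90 min at 37 C, with 57 uM final dopamine (EC100) defining full response. Beta-arrestin recruitment detected by chemiluminescent reagent, read after 1 h at ambient temperature.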
D2 antagonist – antagonizes the human D2 dopamine receptor. P14416. HEK293 TREx D2 cells, calcium flux, dopamine EC80. inhibition, % at 10 µM. actives 2% (n = 340,000); in the data active means inhibition above about 30%; inactive means below that, where a call was filed
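HEK293 T-REx D2 cells, tet-induced, calcium dye no-wash. Cpd pintool add, 180 s kinetic, then EC80 DA, 180 s kinetic. Ca flux read.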
D2 ag-2 – activates the human D2 dopamine receptor. AID 485358. P14416. HEK293 T-REx D2 cells, calcium flux agonist mode. activation, % at 2 µM. actives 0.53% (n = 340,000);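 active means activation over 3 SD above normal in the single-dose calcium agonist read, cut at about 30% in these data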
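In this primary screen, compounds producing a positive calcium signal within 180 s of addition to tetracycline-induced, force-coupled HEK293 Trex D2 cells are flagged; cells are dye-loaded with a no-wash calcium kit beforehand.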
D2 PAM-2 – positive allosteric modulators of human D2 dopamine receptor | P14416 | DiscoveRx D2 beta-arrestin cells, luminescence, 90 min; 100% = 57 uM dopamine signal | potentiation, % (no concentration beside the values) | actives 0.23% (n = 360,000); in the data active means potentiation above about 50%; inconclusive means mostly about 30% to 49%
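PathHunter D2 cells, attached overnight at 37 deg C, received compound in DMSO plus dopamine at EC20 (50 nM final) for 90 min at 37 deg C. Beta-arrestin recruitment was read as luminescence after 1 h with detection reagent at ambient temperature.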
Of the large screens only hits and unclear results are named; the others gave an inactive call. An excerpt weighted towards active compounds, which were near 2.4% of everything screened.

CC(=O)N1CCN(C(c2ccccc2)c2ccccc2)CC1	none (no result: D2 PAM-1, D2 antagonist, D2 ag-2)
Cc1cc(S(=O)(=O)n2ccnc2C(C)C)cc([N+](=O)[O-])c1C	none (no result: D2 ag-1, D2 antagonist, D2 PAM-2)
NC(N)=NC(N)=Nc1cccc2ccccc12	none
COc1cccc(CNC(=O)C2CCN(C(=O)c3sccc3-n3cccc3)CC2)c1	none (no result: D2 ag-1, D2 antagonist, D2 PAM-2)
CCOc1ccc(S(=O)(=O)Nc2cccc(OC)c2)c2cccnc12	none (no result: D2 ag-1, D2 antagonist, D2 PAM-2)
CCc1cccc(NC(=O)Cn2c(=O)n3nc(-c4cccc(F)c4)nc3c3ccccc32)c1	none (no result: D2 ag-1, D2 antagonist, D2 PAM-2)
CC(=O)Nc1ccccc1/C=C/c1ccc2c(C)ccc(O)c2n1	D2 antagonist 33.2
O[Si](CCCN1CCCCC1)(c1ccc(F)cc1)C1CCCCC1 (stereo not given)	D2 antagonist 124.3
CCOc1ccc(N2CC(C(=O)NCc3ccc4c(c3)OCO4)CC2=O)cc1 (stereo not given)	D2 antagonist 36
Cc1nnc(SCC(=O)NCc2ccco2)n1Cc1ccccc1	none (no result: D2 PAM-1, D2 antagonist, D2 ag-2)
COc1ccccc1CNC(=O)c1ccc(CSc2nc3ccncc3n2Cc2cccc(F)c2)cc1	none (no result: D2 ag-1, D2 antagonist, D2 PAM-2)
O=C(CSc1ccc(S(=O)(=O)N2CCCCC2)cn1)Nc1ccccc1Br	D2 ag-1 41
O=C(Nc1ccc(O)cc1C(=O)O)c1ccc(NC(=O)c2ccco2)cc1	D2 antagonist 46
CCOc1ccc(-c2cc3c(=O)n(CC(=O)NCc4ccccc4)ccn3n2)cc1	none (no result: D2 ag-1, D2 antagonist, D2 PAM-2)
Cc1cc2nnc(SCC(=O)N3C(C)CCCC3C)n2c(N)n1 (stereo not given)	D2 PAM-1 37, D2 antagonist 30
c1csc(CSc2nc3ccccc3s2)c1	D2 antagonist 39
O=C(COC(=O)c1c(F)cccc1F)Nc1ccc2[nH]c(=O)[nH]c2c1	D2 antagonist 65
CN(C)S(=O)(=O)c1cccc(NC(=S)NCCc2ccccn2)c1	none
COc1ccc(N2C(=O)C(Cl)=C(N3CCCC(C)C3)C2=O)cc1 (stereo not given)	none
Cc1ccc(S(=O)(=O)N(C)C)cc1NC(=S)NC(C)CCCC(C)C (stereo not given)	D2 antagonist 75
CCOC(=O)C1(Cc2ccccc2C)CCCN(C(=O)c2cc(C3CC3)[nH]n2)C1 (stereo not given)	D2 antagonist 32
Cc1ccc2nc(CSc3nnc(-c4ccncc4)n3C)cc(=O)n2c1	D2 antagonist 71.2
Cc1c(Cl)cccc1NC(=O)c1oc2ccc(S(=O)(=O)N3CCCCCC3)cc2c1C	none (no result: D2 ag-1, D2 antagonist, D2 PAM-2)
COc1ccc(C2CC(O)(c3ccccc3)Oc3c(C)ccc(C)c32)cc1 (stereo not given)	none
CC1(C(=O)NC(=S)NNC(=O)c2ccncc2)CCCCC1	D2 antagonist 34
CCOC(=O)c1sc(NC(=O)CSc2n[nH]c(-c3ccc(Cl)cc3Cl)n2)c(C#N)c1C	D2 PAM-1 31
O=C1C=C(Nc2cccnc2)c2ccccc2C1=O	D2 PAM-2 58 (no result: D2 PAM-1, D2 antagonist, D2 ag-2)
COc1ccc(-c2nn(-c3ccccc3)cc2C(=O)NCCCn2ccnc2)cc1	D2 antagonist 30.0
CCOc1cc(C)c(S(=O)(=O)NC2CC(C)(C)NC(C)(C)C2)cc1C	none
O=C(O)c1nc(-c2ccccc2)n(-c2ccccc2)n1	none
Fc1ccc(NC(=S)NC2CC3CCC(C2)N3Cc2ccco2)cc1 (stereo not given)	none (no result: D2 PAM-1, D2 antagonist, D2 ag-2)
C=CCn1c(O)c(C(CC)=NCc2cccnc2)c(=O)[nH]c1=O	D2 antagonist 42.0
CC(C)(C)c1nn(-c2ccccc2)c2nc(Cl)c(C=O)cc12	D2 antagonist 32
ONC(=Nc1ccccc1)c1ccc(Cl)cc1	none
Fc1ccc(-c2csc(N3CCOCC3)n2)cc1	none
COc1ccc(/C=N/NC(=O)c2ccc(CN3c4cccc5cccc(c45)S3(=O)=O)cc2)cc1	D2 PAM-1 38.2
Cc1ccc(C2C3=C(CC(C)(C)CC3=O)Nc3n[nH]c(C)c32)cc1 (stereo not given)	none
